Test systems include CDK4-cyclinD3; CDK4; CDK5; CDK7; CDK8; CDK9; CDKL1; CDKL2; CDKL3; CDKL5; CHEK1; CHEK2; CIT; CLK1; CLK2; CLK3; CLK4; CSF1R-autoinhibited; CSF1R; CSK.
Holding throughout (conditions): concentration: 1 μM, replicates: in singlicate; n = 1

The results in this text go back to article PMC5540273 (PLoS ONE, 2017).
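Further: KINOMEscan kinase panel screen.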

`N#Cc1ccc(-c2cc(-c3c[nH]nc3-c3ccccn3)ccn2)cc1` [GW693028]: the “%Inh” value turned out to be 2% in the assay on CDK4-cyclinD3; 11% with CDK4; 0% with CDK5; 0% in the assay with CDK7; 23% in the assay with CDK8; 0% in the assay with CDK9. Besides, the “%Inh” value in the assay on CDKL1 worked out at 8%; in the assay with CDKL2, 13%; in the assay with CDKL3, 0%; with CDKL5 it was 0%; in the assay on CHEK1 it was 0%; with CHEK2, 0%. Further, the “%Inh” value is on record as 35% in the assay on CIT; 22% in the assay on CLK1; 8% in the assay on CLK2; 0% with CLK3; 38% with CLK4; 0% with CSF1R-autoinhibited. The “%Inh” value turned out to be 20% in the assay with CSF1R and 0% in the assay with CSK.
Turning to `Cc1nnc(-c2ccc3occ(-c4ccc(C(C)O)cc4)c3c2)o1` (stereo not drawn), the “%Inh” value with CDK4-cyclinD3 amounted to 0%; with CDK4 it was 0%; in the assay on CDK5 it was 1%; in the assay on CDK7 it was 17%; in the assay on CDK8 it was 0%; in the assay on CDK9 it was 8%. The “%Inh” value with CDKL1 is 52%; in the assay with CDKL2, 0%; in the assay with CDKL3 it was 0%; in the assay on CDKL5 it was 25%; with CHEK1, 13%; in the assay on CHEK2, 15%. In addition, the “%Inh” value amounted to 11% in the assay on CIT; 31% in the assay on CLK1; 2% in the assay with CLK2; 6% in the assay with CLK3; 33% in the assay with CLK4; 6% with CSF1R-autoinhibited. The “%Inh” value was 1% with CSF1R and 3% with CSK.
Take `O=c1cc(N2CCOCC2)nc2n(Cc3cccc(F)c3)ccn12` [GSK2297430]: the “%Inh” value stood at 0% in the assay on CDK4-cyclinD3; 19% in the assay with CDK4; 0% in the assay with CDK5; 0% in the assay on CDK7; 26% in the assay on CDK8; 0% in the assay with CDK9. Also, the “%Inh” value with CDKL1, in the assay with CDKL2, in the assay with CDKL3, with CDKL5, with CHEK1 and in the assay with CHEK2 was 0% in each case. For the same compound, the “%Inh” value is on record as 26% in the assay on CIT; 33% with CLK1; 0% with CLK2; 30% in the assay on CLK3; 45% in the assay on CLK4; 0% in the assay on CSF1R-autoinhibited. Also, the “%Inh” value with CSF1R and in the assay on CSK was 0% throughout.
In the case of `Cc1ccc(NC(=O)c2ccnc(N3CCN(C)CC3)c2)cc1-c1ccc(C(=O)NCC2CC2)cc1` [GW775604], the “%Inh” value in the assay on CDK4-cyclinD3 came to 0%; with CDK4, 2%; with CDK5, 0%; in the assay with CDK7, 0%; in the assay with CDK8, 0%; in the assay on CDK9, 0%. Moreover, the “%Inh” value in the assay with CDKL1 is on record as 0%; in the assay on CDKL2, 0%; in the assay on CDKL3 it was 5%; in the assay with CDKL5, 0%; in the assay with CHEK1, 0%; in the assay with CHEK2, 15%. Besides, the “%Inh” value in the assay on CIT, in the assay on CLK1, with CLK2, in the assay with CLK3, in the assay with CLK4 and in the assay on CSF1R-autoinhibited was 0% each time. Also, the “%Inh” value in the assay with CSF1R is 22%; in the assay with CSK, 0%.
As to `Cl.Oc1cccc(Nc2ccnc3cc(-c4ccncc4)ccc23)c1` [GW494601], the “%Inh” value in the assay on CDK4-cyclinD3 was determined as 0%; in the assay on CDK4 it was 37%; in the assay with CDK5, 0%; in the assay with CDK7, 10%; with CDK8, 36%; in the assay on CDK9, 4%. Further, the “%Inh” value was 2% with CDKL1; 2% in the assay on CDKL2; 0% in the assay on CDKL3; 0% in the assay with CDKL5; 0% with CHEK1; 42% with CHEK2. In addition, the “%Inh” value was found to be 68% with CIT; 9% in the assay with CLK1; 0% in the assay with CLK2; 0% with CLK3; 33% in the assay with CLK4; 41% with CSF1R-autoinhibited. The figures for the “%Inh” value in the assay with CSF1R and with CSK were 91.9% and 65%, respectively.
As to `CC(=O)Nc1ccc(COc2ccc(Nc3ccnc4cc(-c5ccccn5)ccc34)cc2)cc1.Cl` [GW440148], the “%Inh” value in the assay with CDK4-cyclinD3 is reported as 0%; in the assay on CDK4, 0%; in the assay on CDK5, 0%; in the assay on CDK7, 0%; with CDK8, 8%; in the assay with CDK9 it was 14%. Further, the “%Inh” value is 7% with CDKL1; 12% with CDKL2; 0% in the assay with CDKL3; 0% in the assay on CDKL5; 1% with CHEK1; 29% with CHEK2. Also, the “%Inh” value in the assay on CIT was 20%; in the assay on CLK1, 35%; in the assay on CLK2, 0%; in the assay with CLK3 it was 0%; in the assay on CLK4, 0%; in the assay with CSF1R-autoinhibited, 32%. In addition, the “%Inh” value was found to be 99.3% with CSF1R and 36% in the assay on CSK.
Consider `CN1c2ccc(NCc3ccc(F)cc3)cc2-c2c(cnn2C)S1(=O)=O`, for which the “%Inh” value is 0% with CDK4-cyclinD3; 0% in the assay on CDK4; 6% in the assay on CDK5; 0% in the assay with CDK7; 62% in the assay with CDK8; 15% in the assay with CDK9. The “%Inh” value with CDKL1 was determined as 20%; in the assay on CDKL2, 19%; in the assay with CDKL3, 0%; in the assay on CDKL5, 0%; with CHEK1, 0%; with CHEK2, 0%. Further, the “%Inh” value came to 0% with CIT; 0% in the assay with CLK1; 0% with CLK2; 0% in the assay with CLK3; 0% with CLK4; 1% in the assay with CSF1R-autoinhibited. For the same compound, the “%Inh” value in the assay with CSF1R and in the assay with CSK was 0% each time.
As for `CCn1cnc2c(N)ncnc21` [GW345098], the “%Inh” value in the assay with CDK4-cyclinD3 was 0%; in the assay on CDK4 it was 0%; in the assay on CDK5, 28%; with CDK7 it was 20%; with CDK8, 7%; in the assay with CDK9, 0%. The “%Inh” value with CDKL1 came to 25%; in the assay with CDKL2, 0%; in the assay with CDKL3 it was 0%; in the assay with CDKL5, 0%; in the assay with CHEK1 it was 12%; in the assay with CHEK2 it was 0%. For the same compound, the “%Inh” value in the assay with CIT is given as 6%; in the assay with CLK1, 30%; with CLK2, 18%; with CLK3, 69%; in the assay on CLK4, 1%; in the assay with CSF1R-autoinhibited, 0%. For the same compound, the “%Inh” value with CSF1R and in the assay with CSK was 0% in each case.
Take `COc1cc2c(cc1OC[C@@H](O)CO)ncc1c3ccc(C#N)cc3[nH]c21`: the “%Inh” value in the assay with CDK4-cyclinD3 is 0%; with CDK4, 4%; in the assay with CDK5 it was 17%; with CDK7, 99.5%; with CDK8, 15%; in the assay with CDK9, 0%. The “%Inh” value in the assay with CDKL1 came to 12%; with CDKL2 it was 0%; with CDKL3 it was 8%; with CDKL5, 0%; with CHEK1, 7%; in the assay with CHEK2 it was 48%. Further, the “%Inh” value turned out to be 94.8% in the assay with CIT; 89% in the assay with CLK1; 88% in the assay with CLK2; 2% in the assay with CLK3; 89% with CLK4; 96.6% in the assay on CSF1R-autoinhibited. Further, the “%Inh” value was determined as 44% with CSF1R and 1% in the assay with CSK.
Turning to `COc1ccc(Nc2nccc(N3CCC(NC(=O)Nc4cc(C)ccc4C)C3)n2)cc1` (stereo not drawn) [GSK1379741], the “%Inh” value in the assay with CDK4-cyclinD3 worked out at 0%; with CDK4, 0%; in the assay on CDK5 it was 0%; in the assay with CDK7, 0%; in the assay with CDK8, 11%; in the assay on CDK9, 0%. The “%Inh” value in the assay on CDKL1 turned out to be 0%; in the assay with CDKL2, 44%; in the assay on CDKL3 it was 0%; with CDKL5 it was 5%; in the assay on CHEK1, 0%; with CHEK2, 0%. Also, the “%Inh” value in the assay on CIT stood at 5%; in the assay with CLK1, 14%; in the assay with CLK2, 0%; with CLK3, 0%; with CLK4 it was 0%; in the assay with CSF1R-autoinhibited it was 0%. For the same compound, the “%Inh” value in the assay with CSF1R stood at 4%; in the assay on CSK it was 0%.
Take `NS(=O)(=O)c1cccc(-c2ccc3ncc(N4CCOCC4)nc3c2)c1` [GSK1535721]: the “%Inh” value was 0% in the assay on CDK4-cyclinD3; 12% with CDK4; 0% in the assay with CDK5; 20% with CDK7; 31% with CDK8; 3% in the assay on CDK9. In addition, the “%Inh” value in the assay with CDKL1 is 15%; in the assay with CDKL2, 0%; in the assay with CDKL3 it was 0%; in the assay on CDKL5, 0%; in the assay on CHEK1, 0%; in the assay with CHEK2 it was 37%. Moreover, the “%Inh” value in the assay with CIT amounted to 7%; in the assay on CLK1, 11%; in the assay with CLK2 it was 12%; with CLK3, 0%; in the assay on CLK4, 18%; with CSF1R-autoinhibited, 8%. Further, the “%Inh” value in the assay on CSF1R and in the assay with CSK was 0% each time.
Turning to `NCC(NC(=O)c1cc(-c2cn[nH]c2)c(-c2ccnc3[nH]ccc23)s1)c1ccccc1.O=C(O)C(F)(F)F.O=C(O)C(F)(F)F` (stereo not drawn) [GSK1325775], the “%Inh” value came out at 41% in the assay with CDK4-cyclinD3; 0% in the assay on CDK4; 0% in the assay with CDK5; 93.7% in the assay on CDK7; 33% in the assay with CDK8; 64% with CDK9. In addition, the “%Inh” value was determined as 34% in the assay on CDKL1; 53% in the assay on CDKL2; 68% in the assay with CDKL3; 48% in the assay on CDKL5; 37% in the assay with CHEK1; 86% in the assay on CHEK2. The “%Inh” value came out at 96.6% in the assay with CIT; 74% in the assay with CLK1; 68% in the assay with CLK2; 70% with CLK3; 66% in the assay on CLK4; 0% with CSF1R-autoinhibited. Moreover, the “%Inh” value in the assay with CSF1R amounted to 26%; in the assay on CSK, 10%.
As to `Cn1ccc2ncnc(Oc3ccc(NC(=O)Nc4ccncc4)c(Cl)c3)c21`, the “%Inh” value in the assay on CDK4-cyclinD3, with CDK4, in the assay on CDK5, with CDK7, in the assay with CDK8 and with CDK9 was 0% throughout. The “%Inh” value is reported as 0% with CDKL1; 0% in the assay on CDKL2; 0% in the assay with CDKL3; 49% in the assay on CDKL5; 0% with CHEK1; 20% with CHEK2. For the same compound, the “%Inh” value with CIT is listed as 18%; in the assay on CLK1 it was 0%; in the assay with CLK2, 0%; in the assay with CLK3, 0%; in the assay with CLK4, 21%; in the assay on CSF1R-autoinhibited, 0%. Moreover, the “%Inh” value in the assay on CSF1R and with CSK was 0% in each case.
On to `O=C1NC(=O)C(N2CCc3ccccc32)=C1c1cccc(Cl)c1` [SB-408010], for which the “%Inh” value stood at 0% in the assay on CDK4-cyclinD3; 0% in the assay with CDK4; 7% with CDK5; 9% with CDK7; 0% in the assay with CDK8; 0% in the assay on CDK9. For the same compound, the “%Inh” value is given as 0% in the assay on CDKL1; 11% in the assay with CDKL2; 0% with CDKL3; 0% in the assay with CDKL5; 0% in the assay with CHEK1; 7% in the assay with CHEK2. Also, the “%Inh” value with CIT is 0%; in the assay on CLK1, 0%; in the assay with CLK2 it was 0%; with CLK3, 0%; in the assay with CLK4 it was 21%; in the assay on CSF1R-autoinhibited, 16%. The figures for the “%Inh” value in the assay with CSF1R and in the assay with CSK were 0% and 11%, respectively.
On to `COCCNC(=O)c1ccc(-c2cc(C(=O)NC3CC3)cc(F)c2C)cc1` [GW868318], for which the “%Inh” value in the assay with CDK4-cyclinD3 was 0%; in the assay on CDK4 it was 21%; with CDK5, 11%; in the assay on CDK7, 25%; with CDK8, 0%; in the assay on CDK9 it was 0%. For the same compound, the “%Inh” value with CDKL1 is on record as 19%; with CDKL2, 28%; with CDKL3 it was 27%; with CDKL5, 26%; with CHEK1, 9%; with CHEK2 it was 19%. Besides, the “%Inh” value in the assay with CIT was 1%; in the assay with CLK1 it was 18%; with CLK2 it was 24%; with CLK3, 37%; with CLK4, 10%; in the assay on CSF1R-autoinhibited, 5%. Moreover, the “%Inh” value in the assay on CSF1R turned out to be 19%; in the assay on CSK, 13%.
